From PubChem BioAssay
Where “and” joins values, the source holds several entries; their conditions need not be identical. Identical values can stand only once. Calls of active or inactive are those of the source.

How the values were obtained:
[1] = anti-His antibody binders, primary screen, artefact control for SMM control protein annotation, biochemical, small-molecule microarray, 635 nm fluorescence (AID 1128); conditions: anti-His Alexa647 antibody binding, higher = more signal;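 further: score merges feature fluorescence with signal-to-noise for each printed compound spot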
[2] = system: Human papillomavirus type 1a E7 protein (residues 1-88); assay: HPV1a E7 small-molecule binders, primary screen, biochemical, small-molecule microarray, residues 1-88, 635 nm (AID 1129); conditions: small-molecule microarray binding, fluorescence 635 nm; higher = more signal
[3] = target: Focal adhesion kinase 1 (Homo sapiens) (UniProt Q05397); assay: small-molecule microarray binders of FAK, primary screen, biochemical, 635/667 nm fluorescence, BSA, DTT (AID 1130); conditions: PTK2 binding, 635 nm fluorescence, higher = more signal;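 further: composite of spot emission at 667 nm and signal to noise over triplicate slides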
Chain of Focal adhesion kinase 1 (Homo sapiens) (Q05397 whole entry, looked up): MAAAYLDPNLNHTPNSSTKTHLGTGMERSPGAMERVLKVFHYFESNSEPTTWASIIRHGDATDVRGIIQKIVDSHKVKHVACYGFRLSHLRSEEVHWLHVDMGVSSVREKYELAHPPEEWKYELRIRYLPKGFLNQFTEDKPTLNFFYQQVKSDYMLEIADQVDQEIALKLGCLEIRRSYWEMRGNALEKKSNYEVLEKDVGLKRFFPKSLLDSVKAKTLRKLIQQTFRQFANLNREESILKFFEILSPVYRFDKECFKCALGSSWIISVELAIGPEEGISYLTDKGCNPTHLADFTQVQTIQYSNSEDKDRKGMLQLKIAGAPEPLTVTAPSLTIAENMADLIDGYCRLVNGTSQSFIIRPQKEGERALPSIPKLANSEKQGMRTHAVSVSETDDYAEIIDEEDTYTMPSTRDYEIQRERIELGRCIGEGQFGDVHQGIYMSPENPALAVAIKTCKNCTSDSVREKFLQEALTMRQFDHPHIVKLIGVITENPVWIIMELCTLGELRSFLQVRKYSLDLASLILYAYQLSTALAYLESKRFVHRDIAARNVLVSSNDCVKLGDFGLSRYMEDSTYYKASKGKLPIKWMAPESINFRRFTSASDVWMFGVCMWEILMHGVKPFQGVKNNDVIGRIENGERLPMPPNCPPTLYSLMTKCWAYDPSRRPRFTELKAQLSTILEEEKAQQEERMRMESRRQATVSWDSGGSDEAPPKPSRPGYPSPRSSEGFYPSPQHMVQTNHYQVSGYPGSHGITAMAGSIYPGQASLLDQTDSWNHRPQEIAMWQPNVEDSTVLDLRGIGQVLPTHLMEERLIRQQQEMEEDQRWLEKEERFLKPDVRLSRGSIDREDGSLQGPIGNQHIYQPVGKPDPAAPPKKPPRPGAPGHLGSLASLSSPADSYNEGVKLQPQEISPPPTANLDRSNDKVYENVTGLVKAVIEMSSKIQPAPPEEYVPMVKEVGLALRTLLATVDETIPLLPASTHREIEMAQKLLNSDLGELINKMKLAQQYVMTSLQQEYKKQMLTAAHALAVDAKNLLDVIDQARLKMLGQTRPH

[4] = system: Fibrinogen (Alexa647-labelled); assay: fibrinogen binders on compound microarrays, profiling panel, artefact control for SMM control-protein annotation, biochemical, small-molecule microarray, 635/667 nm fluorescence (AID 1131); conditions: fibrinogen-A647 binding fluorescence, higher = more signal;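 further: z-score merges 667 nm fluorescence with per-spot signal-to-noise over triplicate slides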
[5] = target: Follistatin (Homo sapiens) (UniProt P19883); assay: follistatin binders on small-molecule microarrays, primary screen, biochemical, small-molecule microarray, 635/667 nm fluorescence (AID 1132); conditions: FST binding, 635 nm fluorescence, higher = more signal
Chain of Follistatin (Homo sapiens) (P19883 whole entry, looked up): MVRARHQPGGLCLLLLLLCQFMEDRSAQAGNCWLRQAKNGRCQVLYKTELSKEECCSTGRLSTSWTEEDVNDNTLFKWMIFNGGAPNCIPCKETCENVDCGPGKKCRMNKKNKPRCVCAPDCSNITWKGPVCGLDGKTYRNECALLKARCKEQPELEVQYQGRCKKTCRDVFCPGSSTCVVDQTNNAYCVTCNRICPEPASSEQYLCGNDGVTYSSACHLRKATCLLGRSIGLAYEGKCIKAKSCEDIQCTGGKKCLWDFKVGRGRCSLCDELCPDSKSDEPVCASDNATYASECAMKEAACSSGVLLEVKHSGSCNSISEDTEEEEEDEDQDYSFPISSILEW

[6] = target: Fibroblast growth factor 2 (Homo sapiens) (UniProt P09038); assay: FGF2 binders on small-molecule microarrays, primary screen, biochemical, small-molecule microarray, 635/667 nm fluorescence (AID 1133); conditions: small-molecule microarray binding, FGF2, fluorescence 635/667; higher = more signal
Chain of Fibroblast growth factor 2 (Homo sapiens) (P09038 whole entry, looked up): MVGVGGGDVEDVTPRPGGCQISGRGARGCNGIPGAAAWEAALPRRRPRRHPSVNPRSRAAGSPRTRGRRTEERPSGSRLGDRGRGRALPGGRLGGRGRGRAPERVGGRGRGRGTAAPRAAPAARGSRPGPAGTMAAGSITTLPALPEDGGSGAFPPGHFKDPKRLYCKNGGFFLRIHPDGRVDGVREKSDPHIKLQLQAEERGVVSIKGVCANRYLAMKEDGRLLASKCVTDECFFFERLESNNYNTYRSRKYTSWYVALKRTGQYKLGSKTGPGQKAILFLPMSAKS

[7] = mitochondrial membrane potential change in A549 cells, profiling panel, cell-based, JC-1 fluorescence, basal, 24 h, 100 nL (AID 1138); conditions: higher = more signal;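 further: A549 lung adenocarcinoma cells under basal conditions with no added stimulus; test concentration not given here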
Lefty1 = Lefty1 binders on small-molecule microarrays, primary screen, biochemical, small-molecule microarray, 635/667 nm fluorescence (AID 1139); conditions: small-molecule microarray binding, fluorescence 635/667; higher = more signal
[8] = system: wheat germ agglutinin (Triticum aestivum), Alexa647-labelled; assay: wheat germ agglutinin binders on compound microarrays, profiling panel, artefact control for SMM control-protein annotation, biochemical, small-molecule microarray, 635/667 nm fluorescence (AID 1140); conditions: WGA-A647 binding, 635 nm fluorescence, higher = more signal;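 further: score merges 667 nm feature emission with signal to noise over triplicate slides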
[9] = target: Luciferin 4-monooxygenase (Photinus pyralis) (UniProt P08659); assay: firefly luciferase enzyme inhibitors, primary screen, biochemical, luminescence, purified enzyme, 2006 set (AID 1141); conditions: SteadyGlo luminescence, 30 min, higher = more signal, called active from +8 up or from −8 down;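 further: cell-free assay with purified firefly luciferase at 100 ng per well in PBS; test concentration not given here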
Chain of Luciferin 4-monooxygenase (Photinus pyralis) (P08659 whole entry, looked up): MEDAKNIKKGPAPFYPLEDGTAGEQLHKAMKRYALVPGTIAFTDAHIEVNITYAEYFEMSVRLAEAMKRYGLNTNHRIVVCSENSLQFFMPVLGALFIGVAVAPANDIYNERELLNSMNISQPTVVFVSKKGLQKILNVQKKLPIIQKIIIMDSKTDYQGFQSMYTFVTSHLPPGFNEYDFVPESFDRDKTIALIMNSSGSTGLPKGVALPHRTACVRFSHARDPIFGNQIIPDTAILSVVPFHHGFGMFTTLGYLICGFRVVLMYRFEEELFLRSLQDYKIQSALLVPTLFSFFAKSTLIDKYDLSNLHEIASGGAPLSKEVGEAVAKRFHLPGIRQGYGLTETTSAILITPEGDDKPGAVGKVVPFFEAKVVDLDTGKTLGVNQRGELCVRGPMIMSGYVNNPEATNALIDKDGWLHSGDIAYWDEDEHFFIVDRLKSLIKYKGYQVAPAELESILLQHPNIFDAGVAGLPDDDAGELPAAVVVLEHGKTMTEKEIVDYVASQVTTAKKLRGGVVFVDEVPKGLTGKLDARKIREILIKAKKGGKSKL

SMILES | composite z-score [1] | composite z-score [2] | composite z-score [3] | composite z-score [4] | composite z-score [5] | composite z-score [6] | z-score [7] | composite z-score (Lefty1) | composite z-score [8] | z-score [9]
CCOC(=O)[C@H](Cc1ccccc1)NC(=O)CCC1CC(OC(=O)NCc2cccc3ccccc23)CC2(CCCC(COC(=O)NCCCN3CCCC3=O)O2)O1 (stereo not given in full) | 0.903 | 1.05 | 0.222 | 0.951 | 0.625 | 0.467 | 1.21 | 0.539 | 0.0826 | 0.782 (inactive)
C=CCN(C(=O)C1N(c2c(Cl)cccc2CO)C(=O)C2C(C(=O)O)C3C=CC21O3)c1ccc(OC)cc1 (stereo not given) | 0.0132 and -1.11 | -0.52 and -1.47 | -0.542 and -1.13 | -0.79 and -1.58 | -1.08 and -1.26 | -1.37 and -1.76 | -1.09 and 1.22 | -2.14 and -2.24 | 0.174 and -1.28 | 1.4 (inactive) and -1.32 (inactive)
CCOC(=O)c1ccc(NC(=O)O[C@H]2[C@H](OC(=O)Nc3ccccc3)[C@@H](OC(=O)Nc3ccccc3)[C@@H](OC)O[C@@H]2CO)cc1 | 2.39 and 2.88 | 1.26 and 1.28 | 1.78 and 0.545 | 1 | 1.2 and 1.4 | 0.601 and 1.59 | -1.02 and -1.32 | 0.88 and 1.51 | 1.32 and 1.12 | -0.427 (inactive) and -0.249 (inactive)
COC(=O)C1=C(C)N(Cc2ccccc2)C2=C3C(=O)CCC[C@@H]3[C@@](O)(C(=O)OC)C(=O)N2[C@@H]1c1ccccc1 | 0.043 and -0.496 | 0.501 and 0.0093 | -0.12 and 0.177 | 0.335 and -1.14 | 0.584 and 0.158 | 0.997 and 0.581 | 1.22 and 0.728 | 0.573 and 0.217 | 0.121 and -1.1 | -1.29 (inactive) and -1.47 (inactive)
O=C1C[C@]2(c3ccc([N+](=O)[O-])cc3)C(=O)N(Cc3ccccc3)c3cc(CO)ccc3[C@H]2N1C1CCCCC1 | 0.0501 and 1.06 | 0.905 and 0.134 | 0.152 and 0.0229 | -0.437 and -0.106 | 0.585 and 1.41 | 0.368 and 1.02 | -0.38 and 0.277 | 0.507 and 0.482 | -0.329 and 0.59 | 0.302 (inactive) and -0.537 (inactive)
CCCNC(=O)OC[C@H]1O[C@H](CCON=C(C)CCC(=O)OC[C@H]2O[C@H](C#Cc3ccccc3)C=C[C@@H]2Oc2ccc(C)cc2)C=C[C@@H]1Oc1ccc(OC)cc1 | 0.0888 | -0.216 | -0.17 | -0.185 | -0.437 | -0.251 | -0.611 | 0.0233 | -0.26 | 1.41 (inactive)
CC(C)[Si]1(C(C)C)OCc2cc(C3CC3)nc(CCc3ccccc3)c21 | -0.363 and -0.0162 | -0.868 and 0.316 | -0.177 and -0.249 | -0.582 and 0.111 | 0.0259 and 0.303 | -0.329 and 0.0149 | -0.323 and -1.45 | -0.237 and 0.22 | -0.269 and 0.0131 | -0.324 (inactive) and 0.744 (inactive)
C=C[C@@H](OC)[C@H](O)c1ccc(O)c(F)c1 | -0.709 and -0.462 | -0.912 and -1.26 | -0.746 and -0.838 | -1.11 and -0.58 | -1.18 and -0.404 | -1.39 and 0.0341 | -0.329 and 0.662 | -1.7 and -0.947 | -0.303 and -0.223 | -0.981 (inactive) and -1.3 (inactive)
Cc1ccc(S(=O)(=O)OC[C@@H]2CN3[C@@H](CC[C@@H](C)[C@@H]3c3ccc(Br)cc3)C(=O)O2)cc1 | 0.882 and -0.0006 | 0.433 and 0.434 | 0.0343 and 0.0817 | 0.555 and 0.193 | 0.137 and 0.577 | 0.281 and 0.102 | -0.346 and 0.285 | 0.229 and 0.512 | 0.382 and 0.37 | 0.39 (inactive) and 0.13 (inactive)
C=CCN(C(=O)C1N(c2c(Cl)cccc2CO)C(=O)C2C(C(=O)O)C3C=CC21O3)C(C)(C)C (stereo not given) | -0.687 and -0.455 | 0.0063 and -0.941 | -0.0019 and 0.0154 | -0.925 and -0.724 | -0.85 and -0.957 | -1.46 and -0.409 | -0.868 and 1.49 | -1.33 and -1.93 | -0.0278 and -0.665 | 1.15 (inactive) and -1.5 (inactive)
CCCNC(=O)OC[C@H]1O[C@H](CCON=C(C)CCN2CCc3nc(-c4ccccc4)c(-c4ccccc4)cc3C2)C=C[C@@H]1Oc1ccc(OC)cc1 | 1.29 | 0.0969 | 0.301 | 0.283 | 0.295 | 0.279 | 1.87 | 0.236 | 0.356 | -0.076 (inactive)
C[N+](C)(C)CCCCCCNC(=O)[C@H]1C[C@H]2C(=O)N[C@@H](CCCC[N+](C)(C)C)C(=O)N2[C@H]1c1cccc(OCCO)c1 | 1.91 and 1.46 | 0.516 and -0.266 | -0.063 and 0.0884 | 0.638 and -0.338 | 1.39 and 1.43 | 1.82 and 1.66 | 0.357 and -0.307 | 1.59 and 0.768 | 0.348 and 0.29 | -0.0709 (inactive) and 0.15 (inactive)
C=CCN(CCCC)C(=O)C1N(CCOCCO)C(=O)C2C(C(=O)O)C3C=CC21O3 (stereo not given) | 1.11 and -1.66 | -0.741 and -0.901 | -0.619 and -0.291 | -1.43 and -0.885 | -0.817 and -1.32 | -1.68 and -1.4 | -0.409 and -0.724 | -1.6 and -2.23 | -0.557 and -0.16 | 0.694 (inactive) and 0.806 (inactive)
